Experimental findings from PubChem BioAssay (NCATS) are described below.

Test [1] deals with Calcium and integrin-binding protein 1 (Homo sapiens) (UniProt Q99828). As to the kind of experiment: Primary qHTS for Identification of Calcium Integrin Binding Protein 1 (CIB1) Competitor (AID 1508620).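 Further: GST tagged CIB1 binding a fluorescein labelled alphaIIb integrin peptide tracer; top concentration of the series differs between compounds.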 The procedure, abridged: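 Fluorescence polarization competition: CIB1-GST (1 uM final) preincubated with compound 15 min at room temperature, then FITC-labeled alphaIIb peptide (100 nM final) added for another 15 min. Polarization read at Ex 480/Em 540.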
Sequence of Calcium and integrin-binding protein 1 (Homo sapiens) (Q99828 whole entry, looked up): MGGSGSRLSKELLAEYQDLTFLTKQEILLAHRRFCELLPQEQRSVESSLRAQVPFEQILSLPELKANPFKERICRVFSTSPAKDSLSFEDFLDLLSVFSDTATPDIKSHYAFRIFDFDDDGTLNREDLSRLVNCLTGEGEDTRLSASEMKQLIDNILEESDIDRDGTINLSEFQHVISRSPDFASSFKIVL
Background: In qHTS, concentration-response curves come from the screen itself.

A short description of test [2]: Primary qHTS for inhibitors of nuclear receptor binding SET domain protein 2 (NSD2) in an isogenic RCH-ACV NSD2 p.E1099K mutant (9B) (AID 1645876). Further: nearly all actives have a fitted effect of over 70% in size. Further: potency means the concentration at half of the fitted maximal effect.
Test [3] can be described thus: Primary qHTS for inhibitors of nuclear receptor binding SET domain protein 2 (NSD2) in an RCH-ACV wild type WT cells (2C) (AID 1645877). Further: nearly all actives have a fitted effect of over 70% in size. Further: potency means the concentration at half of the fitted maximal effect.

Each structure is given as a SMILES string. Results filed as inconclusive are left out. Values without a mark were called inactive. Active and inactive are the calls of the source. The call rests on the fitted dose curve; in most records, active means well fitted curve in the direction sought with a large enough effect; inconclusive means small, poorly fitted or top-dose-only effect, or another doubt; inactive means no such curve, though single readings can be large; an effect the other way counts as inactive or inconclusive.
On the % scale 0 is the no-effect control and ±100 the full control effect.

For `O=C(O[C@@H]1O[C@H](CO)[C@@H](O)[C@H](O)[C@H]1O)c1ccccc1`, the Potency entry in test [1], in test [2] and in test [3] was “inactive” in each case.
Regarding `C/C1=C\CC[C@]2(C)O[C@H]2C(=O)c2c(C)coc2C1`, the Potency entry in test [1], in test [2] and in test [3] was “inactive” in each case.
Take `O=C(/C=C/c1ccc(O)cc1)O[C@@H]1C[C@@](O)(C(=O)O)C[C@@H](O)[C@@H]1O`: the Potency result in test [1], in test [2] and in test [3] was “inactive” throughout.
With `C=C1CC/C=C(/C(=O)O)CCC2C1CC2(C)C` (configuration not stated), the Potency entry in test [1], in test [2] and in test [3] was “inactive” throughout.
For `O=C(C1OC1/C=C/c1ccc2c(c1)OCO2)N1CCCCC1` (configuration not stated), the Potency result in test [1], in test [2] and in test [3] was “inactive” in each case.
Turning to `CC/C=C/C(O)C(O)C1=C(C)C(=O)C2(O1)C(=O)NC(OC)(C(=O)c1ccccc1)C2O` (configuration not stated), the Potency entry in test [1], in test [2] and in test [3] was “inactive” throughout.
Turning to `CC1(C)C2CC[C@@]34CC(CC[C@H]3[C@]2(C)CC[C@@H]1O[C@@H]1O[C@H](CO)[C@@H](O)[C@H](O)[C@H]1O)[C@](C)(O)C4` (some centres not stated), the Potency result in test [1], in test [2] and in test [3] was “inactive” each time.
As for `CC(C)CC(=O)OC[C@@]1(O)C[C@@]23CC[C@H]4[C@@](C)(CCC[C@@]4(C)C(=O)O)[C@@H]2CC[C@@H]1C3`, the Potency entry in test [1], in test [2] and in test [3] was “inactive” throughout.
As for `CCC(C)/C=C(C)/C=C/C1=CC2=C(Cl)C(=O)C(C)(OC(C)=O)C(=O)C2=CN1C(CC(=O)O)C(=O)O` (configuration not stated), the Potency result in test [1], in test [2] and in test [3] was “inactive” in each case.
In the case of `CC(=O)OC[C@@]12C(=O)C[C@@H](C)[C@]3(C[C@@H](c4ccoc4)OC3=O)[C@H]1CC[C@H](OC(C)=O)[C@]21CO1`, the Potency entry in test [1], in test [2] and in test [3] was “inactive” in each case.
In the case of `O=C(Nc1ccn(Cc2c(F)cccc2C(F)(F)F)n1)c1c(F)cccc1F`, the Potency result in test [1] is “inactive”. For the same compound, the activity change, negative = viability loss in test [2] was -7.96% [at 9.23 µM]. Moreover, in test [3], the activity change, negative = cell killing is -25.3% [at 9.23 µM].
In the case of `COc1cc(C2OCC3(O)C(c4ccc(O[C@@H]5O[C@H](CO)[C@@H](O)[C@H](O)[C@H]5O)c(OC)c4)OCC23O)ccc1O` (some centres not stated), the Potency entry in test [1], in test [2] and in test [3] was “inactive” in each case.
In the case of `CC(=O)OC12CC(C)C(O)C1/C=C(/COC1OC(CO)C(O)C(O)C1O)CCC1C(/C=C(\C)C2=O)C1(C)C` (configuration not stated), the Potency entry in test [1], in test [2] and in test [3] was “inactive” each time.
For `COc1cc2c(cc1OC)N1C(=O)C[C@@]34C=CC[N@+]5([O-])CC[C@H]2[C@H](CC3)[C@@]145`, the Potency entry in test [1], in test [2] and in test [3] was “inactive” throughout.
Consider `C=C1CC[C@H]2[C@@](C)(CCC(OC3OC(CO)C(O)C(O)C3O)[C@@]2(C)CO)C1C(=O)CC1=CCOC1=O` (some centres not stated), for which the Potency result in test [1], in test [2] and in test [3] was “inactive” throughout.
In the case of `C=C[C@@](C)(CCC=C(C)C)O[C@@H]1O[C@H](CO[C@@H]2OC[C@H](O)[C@H](O)[C@H]2O)[C@@H](O)[C@H](O)[C@H]1O`, the Potency entry in test [1], in test [2] and in test [3] was “inactive” each time.
On to `C=C1C(O)C(OC(=O)c2ccccc2)C2C(C)(C(=O)O)CCCC2(C)C1CC/C(C)=C\CO` (configuration not stated), for which the Potency result in test [1], in test [2] and in test [3] was “inactive” throughout.
As to `C=C1C(OC(C)=O)[C@@]23CCC4[C@](C)(C(=O)O)CCC[C@@]4(C)[C@]2(O)CC[C@H]1C3` (some centres not stated), the Potency result in test [1], in test [2] and in test [3] was “inactive” throughout.
Regarding `CC1C2=CC(=O)OC2(O)CC2C1CCC1C(C)(C)CCC(O)C21C` (configuration not stated), the Potency entry in test [1] was “inactive”. Besides, the Potency in test [2] was 14.2 µM (active); in test [3] it was 8.98 µM (active).
Taken in the same sequence, the figures for `COc1cc2c(cc1O)C(c1ccc(O)cc1)C(C)C(C)C2` (configuration not stated) were “inactive”, 25.8 µM (active) and 18.3 µM (active).
On to `COC(=O)C1=COC(OC2OC(CO)C(O)C(O)C2O)C2C(C)C(OC(C)=O)C(OC(=O)c3ccccc3)C12` (configuration not stated), for which the Potency result in test [1], in test [2] and in test [3] was “inactive” each time.
Turning to `COC(=O)C[C@H]1C(C)(C)[C@H](OC(=O)C(C)C)C2CC3=C4CC(=O)O[C@@H](c5ccoc5)[C@]4(C)CCC3[C@@]1(C)C2=O` (some centres not stated), the Potency result in test [1], in test [2] and in test [3] was “inactive” in each case.
With `C=C(C)C1CCC2(C(=O)OC3OC(COC4OC(CO)C(O)C(O)C4O)C(OC4OC(C)C(O)C(O)C4O)C(O)C3O)CCC3(C(=O)O)C(CCC4C5(C)CCC(=O)C(C)(C)C5CCC43C)C12` (configuration not stated), the Potency entry in test [1] was “inactive”. Further, the outcome in test [2] and in test [3] was “inactive [at 9.23 µM]” in each case.
Consider `CC1(C)CC[C@]2(C(=O)O[C@@H]3O[C@H](CO[C@@H]4O[C@H](CO)[C@@H](O)[C@H](O)[C@H]4O)[C@@H](O)[C@H](O[C@@H]4O[C@H](CO)[C@@H](O)[C@H](O)[C@H]4O)[C@H]3O)[C@H](O)C[C@]3(C)C(=CCC4[C@@]5(C)CC[C@H](O[C@@H]6OC[C@@H](O)[C@H](O)[C@H]6O)[C@@](C)(C(=O)O)C5CC[C@]43C)[C@@H]2C1` (some centres not stated), for which the Potency result in test [1] is “inactive”. In test [2], the activity change, negative = viability loss was -2.24% [at 9.23 µM]. Besides, the activity change, negative = cell killing in test [3] was -1.62% [at 9.23 µM].
